12-hLO inh – qHTS Assay for Inhibitors of 12-hLO (12-human lipoxygenase); purified 12-hLO, xylenol orange hydroperoxide absorbance; Potency, µM (doses to about 57.1 µM), without a hit: top-dose activity change, negative = inhibition, hits mostly inhibitors; Polyunsaturated fatty acid lipoxygenase ALOX12 (Homo sapiens), P18054; hit rate 0.12% among 150,000; AID 1452, 2008; active = well fitted inhibition curve with a large enough effect; inconclusive = small, poorly fitted or top-dose-only effect; also: potency is read from the fitted curve at half-maximal effect; nearly all actives have a fitted effect of over 55% in size
Target sequence (P18054 whole entry, looked up): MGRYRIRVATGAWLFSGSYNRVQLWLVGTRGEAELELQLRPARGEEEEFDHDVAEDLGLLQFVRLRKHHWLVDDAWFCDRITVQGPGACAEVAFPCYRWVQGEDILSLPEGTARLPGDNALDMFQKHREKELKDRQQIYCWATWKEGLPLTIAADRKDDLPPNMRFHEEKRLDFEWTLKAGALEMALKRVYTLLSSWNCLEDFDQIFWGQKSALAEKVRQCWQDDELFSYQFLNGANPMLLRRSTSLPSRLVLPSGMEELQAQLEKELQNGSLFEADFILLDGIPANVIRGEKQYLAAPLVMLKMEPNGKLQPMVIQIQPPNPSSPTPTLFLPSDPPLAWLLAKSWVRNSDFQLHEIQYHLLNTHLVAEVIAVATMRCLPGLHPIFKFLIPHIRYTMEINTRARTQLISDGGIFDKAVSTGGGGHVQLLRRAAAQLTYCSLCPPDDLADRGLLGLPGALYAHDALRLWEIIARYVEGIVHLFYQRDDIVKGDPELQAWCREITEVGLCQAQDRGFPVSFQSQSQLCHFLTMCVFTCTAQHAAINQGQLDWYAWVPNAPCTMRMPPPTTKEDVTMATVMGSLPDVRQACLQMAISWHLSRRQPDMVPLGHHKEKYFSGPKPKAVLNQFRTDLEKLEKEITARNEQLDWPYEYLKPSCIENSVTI
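150 nM 12hLO, 25 mM Hepes pH 7.0 + 0.01% Triton X-100; cpd preinc 15 min RT; 40 uM arachidonic acid, 30 min RT; Fe-XO 30 min; A573/A405 ratio as read-out.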
ALDH1A1 inh – qHTS Assay for Inhibitors of Aldehyde Dehydrogenase 1 (ALDH1A1) | hit rate 7.3% among 220,000 | Potency, µM (series often up to 75.3 µM), without a hit: at the top dose activity, negative = inhibition, actives largely listed as inhibitors | Purified ALDH1A1, NADH fluorescence, propionaldehyde substrate;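 also: potency is read from the fitted curve at half-maximal effect; plate controls were no enzyme wells and a reference inhibitor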
PNC assembly inh – High Content Assay for Compounds that inhibit the Assembly of the Perinucleolar Compartment; hit rate 3.1% among 140,000; activity change (PNC), negative = inhibition, % at 10 µM; PC3M PTB-GFP, PNC prevalence imaging, 16 h; hits give low values;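 active = readout at or below -70, meaning at least 70% loss of cells showing the perinucleolar compartment, a nuclear body marking cancer cells; inconclusive = readout between -30 and a set limit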;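 also: plate controls were DMSO wells for no effect and camptothecin positive control wells for full effect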
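PC3M cells stably expressing PTB-GFP, 750–1000 cells/well, treated 16 h at 37 °C with compound (23 nl of library stock), in duplicate. After paraformaldehyde fixation and Hoechst stain, imaged at 20x; PNC prevalence scored by image analysis.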
HPGD block – qHTS Assay for Inhibitors of HPGD (15-Hydroxyprostaglandin Dehydrogenase) | AID 894, 2007 | hit rate 4.3% among 150,000 | Potency, µM, without a hit: top-dose activity change, negative = inhibition, actives largely listed as inhibitors | 15-hydroxyprostaglandin dehydrogenase [NAD(+)] (Homo sapiens), P15428 | purified HPGD, NADH fluorescence kinetic, PGE2 substrate; also: potency is read from the fitted curve at half-maximal effect
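20 nM HPGD preincubated 15 min at room temperature with compound in 50 mM Tris-HCl pH 8, 0.01% Tween 20. Started with 1 mM NAD+ and 30 uM prostaglandin E2; NADH fluorescence (360/450 nm) read 5 times over 30-s intervals, last minus first.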
LMNA splice mod – qHTS Assay for Modulators of Lamin A Splicing | AID 1487, 2009 | HeLa LMNA splicing GFP/RFP minigene ratio, 48 h | hit rate 0.01% among 200,000 | Potency, µM (doses to about 46.1 µM), inactives show at the highest dose ratio change, negative = inhibition, most hits filed as inhibitors; active = well fitted inhibition curve with a large enough effect in the signal ratio, with a control signal flat, not every such curve was filed as active; inconclusive = small, poorly fitted or top-dose-only effect, or effect the other way, or a change in a side signal; the % refers to the signal ratio; also: potency is read from the fitted curve at half-maximal effect
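Read-out is the ratio of GFP to DsRed2 object intensity, acquired by 488 nm laser-scanning cytometry on HeLa lamin A-EGFP minigene reporter cells. Compound incubation 48 hrs at 37 °C in Opti-MEM with 2% FBS; DMSO 0.5% final.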
Active calls of the source: *; ? = inconclusive; . = no result shown; [ ] = dose if it differs, or a comment. The list is not random: actives were taken first. Their share in the collection is about 10%. Unless noted, calls follow the shape of the dose curve; as a rule, active = well fitted inhibition curve with a large enough effect (not every such curve was filed as active); inconclusive = small, poorly fitted or top-dose-only effect, or another doubt; inactive = no such curve, though single readings can be large or run the other way. Unless noted, % is scaled to controls: 0 for no effect and ±100 for the full control effect.

SMILES	12-hLO inh	ALDH1A1 inh	PNC assembly inh	HPGD block	LMNA splice mod
COc1ccc(CCNC(=O)CCNS(=O)(=O)c2cccc(Cl)c2)cc1OC	.	-10.4%	.	.	5.9%[46 µM]
CC1CCC(Nc2ncnc3onc(-c4ccc(Cl)cc4)c23)CC1 (centres undefined)	.	.	.	.	-11.6%[46 µM]
Cn1cccc1C(=O)N1CCC2(CC1)CN(Cc1cc(C(F)(F)F)cc(C(F)(F)F)c1)C2	-7.6%	2.0%	.	-2.1%	.
Cc1oc2ccc(NS(=O)(=O)c3ccccc3)cc2c1C(=O)Nc1ccccc1	-1.3%	?	-15.7	-21.9%	-7.9%
C=CCSCC=C	-0.8%	11.6%	.	-4.7%	.
O=C(NC1CCCC1)c1nc2c(nnn2Cc2cccc(Cl)c2)c(=O)[nH]1	-10.9%	-3.8%	9.3	2.51µM*	-4.6%
CCN1CCN(Cc2nc3c(c(=O)n(C)c(=O)n3C)n2CCCc2ccccc2)CC1	-1.2%	12.6µM*	-14.7	-14.4%	0.7%
CC[n+]1c(/C=C/C=C/N(C(C)=O)c2ccccc2)sc2ccccc21	?	3.55µM*	69.0	-26.4%	-3.6%[0.0737 µM]
O=C(C=C1SCCS1)/C=C/c1ccco1	-9.4%	-16.1%	1.0	-9.5%	-2.4%
Nc1nnc(SCC(=O)c2ccc([N+](=O)[O-])cc2)s1	.	2.82µM*	.	.	?
COc1ccc(CCCn2ncc3c2nc(N)n2nc(-c4ccco4)nc32)cc1	0.8%[0.00818 µM]	-7.2%	.	?	.
CCN1CCc2c(sc(NC(=O)Nc3ccc(Cl)c(Cl)c3)c2C(N)=O)C1	-7.3%	-1.0%	-118.2*	-17.0%	?
O=C(NN1CCN(Cc2ccccc2)CC1)c1ccc(N2CCOCC2)c([N+](=O)[O-])c1	.	2.24µM*	.	.	11.4%[46 µM]
CC(C)=C1C(=O)NN(c2ccc(F)c(Cl)c2)C1=O	?	-1.8%	15.5	8.91µM*	12.6%
Cn1c(Cc2cccs2)nnc1SCC(=O)N1CCCc2ccccc21	-1.3%	-12.6%	?	5.6%	?
Cc1cc(C)c(C(=O)CSc2n[nH]c(-c3ccncc3)n2)c(C)c1	.	11.0%	.	.	12.1%[46 µM]
CCN1CCN(C(=S)NCC2CCCO2)CC1 (centres undefined)	.	0.501µM*	.	.	0.9%[46 µM]
Cc1ccc(Cl)c2c1NC(=O)C2(O)CC(=O)c1ccc(F)cc1 (centres undefined)	-8.3%	5.2%	-24.2	-3.6%	3.8%
CNc1ccc(Br)cc(C(=O)/C=C/c2cccc(OC)c2)c1=O	-21.7%	14.1µM*	-15.1	7.94µM*	?
CCOc1ccc(NC(=O)Cc2ccc(NC(=O)N3CCCCc4ccccc43)cc2)cc1	.	.	.	.	-18.5%[46 µM]
COc1ccc(CNC(=O)CN2C(=O)NC3(CCCCCC3)C2=O)cc1OC	.	-6.1%	.	.	?
CC(CNC(=O)c1ccc(Cn2c(SCc3ccccc3)nc3cccnc32)cc1)c1ccccc1 (centres undefined)	.	.	.	.	-12.6%[46 µM]
COc1ccc(N2CCN(C(=O)c3ccc(Br)cc3)CC2)c([N+](=O)[O-])c1	.	12.6µM*	.	.	4.0%[46 µM]
O=C(NNc1ccc([N+](=O)[O-])cc1)C1C2CCCCC21 (centres undefined)	-2.5%	25.1µM*	18.4	-8.0%	13.5%
CSc1sc(C(=O)NCC2CC2)c(-c2cccs2)c1C#N	.	8.91µM*	.	.	.
SMILES	12-hLO inh	ALDH1A1 inh	PNC assembly inh	HPGD block	LMNA splice mod
N#Cc1c(NC(=O)Cn2nc(C(F)(F)F)c3c2CCCC3)sc2c1CCC2	-14.2%	7.94µM*	56.9	8.91µM*	-0.3%
COc1ccccc1C(=O)Oc1ccc2c(c1)O/C(=C\c1ccncc1)C2=O	-0.2%	?	24.4	-27.3%	-11.3%
O=C(NCc1ccco1)c1ccccc1Br	0.7%	8.8%	?	2µM*	-4.2%
O=C(c1ccco1)N1CCN(C(=O)c2ccccc2Oc2ccccc2)CC1	-0.3%	-4.1%	-111.6*	-0.6%	-8.4%
Cc1ccccc1NC(=O)CNc1ccc(Cl)c(C(F)(F)F)c1	0.2%	?	?	.	-21.5%
COc1ccc(S(=O)(=O)NN=C2CCCCC2)cc1	-6.3%	0.631µM*	1.5	-10.4%	3.6%
COCc1cc(=O)[nH]c(-c2ccccc2OC(F)(F)F)n1	.	-3.9%	.	.	.
COc1ccc(C2NC(=S)NC(C)=C2C(=O)c2ccccc2)cc1OC (centres undefined)	-5.3%	11.2µM*	-85.9*	-13.2%	-4.4%
CCOc1ccc(NC(=O)Cn2nnc(C(=O)NCc3ccco3)c2N)cc1	0.9%	0.6%	-23.4	7.8%	11.1%
CCn1cc(S(=O)(=O)c2ccc(C)cc2C)c(=O)c2cc(F)c(N3CCCC3)cc21	.	.	.	.	-0.3%[46 µM]
O=C(CSc1ccc2ccccc2n1)c1ccc2c(c1)OCO2	-4.7%	?	?	8.91µM*	4.7%
CCNC(=S)Nc1ccc(OCC)cc1	-1.1%	3.6%	-86.0*	-0.4%	14.8%
CS/C(=C\[N+](=O)[O-])Nc1ccccc1	-9.2%	?	-9.7	-7.7%	5.9%
C[C@H](CCC(=O)O)[C@H]1CC[C@@H]2[C@@H]3CC[C@H]4C[C@@H](O)CC[C@@]4(C)[C@@H]3C[C@H](O)[C@@]21C	12.6%[11.4 µM]	-0.4%[13.5 µM]	.	-7.7%	.
CCNC(=O)c1sc(=S)n(-c2ccc(C)cc2)c1N	-10.0%	12.6µM*	15.2	35.5µM*	-9.7%
O=C(Cn1nc(-c2ccccc2F)ccc1=O)Nc1ccc(S(=O)(=O)N2CCCCCC2)cc1	-2.3%	?	9.0	31.6µM*	?
O=C(CCNc1ccc(F)c(Cl)c1)c1ccco1	-3.6%	3.55µM*	-9.6	-6.9%	5.2%
O=C(N/N=C/c1c(Cl)cccc1Cl)c1ccccc1F	1.9%	1.5%	-84.1*	-19.4%	-1.7%
CCCCNS(=O)(=O)c1ccc2nc(SCC(=O)c3ccccc3OC)[nH]c2c1	-4.3%	?	-5.7	28.2µM*	?
CCCc1cc(COC)c(C#N)c(=O)[nH]1	-2.1%[11.4 µM]	?	.	?	.
O=C1NC(c2ccccc2)C(C(=O)c2cccs2)C(O)(C(F)(F)F)N1 (centres undefined)	-2.1%	?	26.7	-1.3%	0.7%
CC1Cc2ccccc2N1C(=O)Cn1c(=O)oc2cc(S(=O)(=O)NC3CCCC3)ccc21 (centres undefined)	-2.9%	7.7%	?	12.6µM*	-5.2%
Cc1cc(C)n(-c2nnc3n2N=C(c2c[nH]c4ccccc24)CS3)n1	-5.9%	-2.9%	-11.6	-8.6%	?
O=C(CSc1nccn1Cc1ccc(F)cc1)NCc1ccc(F)cc1	.	.	.	.	-5.8%[46 µM]
O=C(NCC1CCCO1)c1ccc2nc(N3CCCCC3)sc2c1 (centres undefined)	0.0%	?	86.4	?	-4.0%

Screens deposited in PubChem BioAssay by National Center for Advancing Translational Sciences (NCATS).
